From PMC4336329 (PLoS ONE, 2015)
In all, about 310,000 compounds went through this assay and about 2,200 (0.71%) showed an effect of 50% or more. Effects have a minus sign here. What follows is part of a selection rich in strong results, with near analogues and random picks from the rest.

The compounds below were run against human ether-à-go-go-related gene (hERG) potassium channel (human, UniProt Q12809) (assay: primary screen, population patch clamp on CHO cells stably expressing hERG; higher = less effect of the substance).
Chain of human ether-à-go-go-related gene (hERG) potassium channel (Q12809 whole entry, looked up): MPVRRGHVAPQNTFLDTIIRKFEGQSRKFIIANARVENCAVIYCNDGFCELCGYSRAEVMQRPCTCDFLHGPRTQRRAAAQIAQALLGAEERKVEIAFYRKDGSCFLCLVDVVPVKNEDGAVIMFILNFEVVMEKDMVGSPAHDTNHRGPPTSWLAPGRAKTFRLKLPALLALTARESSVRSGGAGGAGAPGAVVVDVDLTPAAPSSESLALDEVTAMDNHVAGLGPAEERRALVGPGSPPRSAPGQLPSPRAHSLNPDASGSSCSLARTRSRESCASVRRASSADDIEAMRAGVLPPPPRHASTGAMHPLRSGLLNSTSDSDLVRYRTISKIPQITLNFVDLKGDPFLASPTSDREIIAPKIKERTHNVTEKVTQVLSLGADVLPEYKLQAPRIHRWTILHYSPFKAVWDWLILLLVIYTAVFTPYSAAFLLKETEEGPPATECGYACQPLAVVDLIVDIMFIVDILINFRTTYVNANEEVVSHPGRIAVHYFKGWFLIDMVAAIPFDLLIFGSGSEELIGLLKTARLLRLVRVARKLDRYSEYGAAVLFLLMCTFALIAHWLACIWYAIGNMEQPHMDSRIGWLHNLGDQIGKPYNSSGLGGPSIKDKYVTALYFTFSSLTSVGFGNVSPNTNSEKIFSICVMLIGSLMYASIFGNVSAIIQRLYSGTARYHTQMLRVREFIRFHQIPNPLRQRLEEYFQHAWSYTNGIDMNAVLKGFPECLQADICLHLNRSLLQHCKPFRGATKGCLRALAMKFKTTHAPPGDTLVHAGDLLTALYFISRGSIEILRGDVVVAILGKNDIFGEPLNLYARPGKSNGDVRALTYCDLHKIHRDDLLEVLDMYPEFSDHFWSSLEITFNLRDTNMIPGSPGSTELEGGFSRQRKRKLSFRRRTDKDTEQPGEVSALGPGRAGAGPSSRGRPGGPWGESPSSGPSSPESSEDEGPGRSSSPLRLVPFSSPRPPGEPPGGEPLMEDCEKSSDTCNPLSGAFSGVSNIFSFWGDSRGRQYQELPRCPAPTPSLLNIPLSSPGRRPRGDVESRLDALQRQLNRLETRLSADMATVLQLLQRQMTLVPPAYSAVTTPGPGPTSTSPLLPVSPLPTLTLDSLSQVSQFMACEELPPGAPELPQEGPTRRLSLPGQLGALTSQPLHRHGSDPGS

Compound	hERG current change (%, negative = inhibition) at 1uM
COc1ccccc1-c1noc(CSc2nc(C)cc(=O)[nH]2)n1	19.4%
CCC(=O)c1ccc(OCC(O)CN2CCOCC2)cc1 (stereo not shown)	17.8%
COCCCN(Cc1ccco1)C(=O)Cn1ncc2c([nH]c3ccccc32)c1=O	-5.46%
CCc1ccc(NC(=O)CCn2nc(C)c(S(=O)(=O)N3CCCCC3)c2C)cc1	4.67%
CC1=C(C(=O)Nc2cccc(C(=O)NCc3ccc(F)cc3)c2)SCCO1	15.3%
CCN1CCC(=NNC(=O)CC23CC4CC(CC(C4)C2)C3)CC1	11.5%
CCc1ccc(CN2CCC(Oc3ccc(C(=O)N4CCCC4)cc3)CC2)cc1	-77.5%
COc1ccc(C2(C#N)CCC(=O)N2c2ccccc2)cc1 (stereo not shown)	8.4%
Cc1ccc(C(=O)N/C(=C\c2ccc(Cl)cc2)C(=O)NCCCN2CCOCC2)cc1	-78.6%
O=C(COc1ccc(Cl)cc1)N1CCN(Cc2ccc([N+](=O)[O-])cc2)CC1.O=C(O)C(=O)O	-76.4%
CC(C)Oc1cccc(C(=O)C2CCCN(Cc3cccn3-c3ccccn3)C2)c1 (stereo not shown)	-81.7%
O=C(C1CCCN(S(=O)(=O)c2cccc3cccnc23)C1)N1CCN(c2ccccc2F)CC1 (stereo not shown)	-27.5%
OCCNc1c2c(nc3ccccc13)CCCC2	-15.9%
COC(=O)C1C(=O)NCC1c1ccc(C)cc1 (stereo not shown)	11.9%
CCn1cc(/C=C/C(=O)Nc2c(C)nn(Cc3ccccc3)c2C)cn1	6.45%
CC(=O)c1c(C)[nH]c(C(=O)OCc2ccc(F)cc2Cl)c1C	10.6%
O=C(Nc1ccnn1C1CCN(Cc2ccccc2)CC1)c1ccccc1Cl	-53.1%
O=C(CCS(=O)(=O)Cc1ccccc1)N1CCN(c2ccc([N+](=O)[O-])cc2)CC1	-81%
CCCOc1cccc(C(=O)NCCNC(=O)c2ccco2)c1	18.6%
CCN(Cc1ccncc1)C(=O)c1cc(COc2c(C)cccc2C)on1	-63.1%
O=C(NCCCn1ccnc1)/C(=C\c1ccccc1Cl)NC(=O)c1ccccc1	6.1%
O=C1CCN(CCc2ccccc2)CCN1[C@H](CSc1ccc(Br)cc1)c1ccccc1	-18.8%

Compound	hERG current change (%, negative = inhibition) at 1uM
C/C(=N\NC(=O)c1ccccc1[N+](=O)[O-])c1ccc(Br)s1	14.7%
Cc1cc(N2CCOCC2)n2nc(C)c(-c3ccc(Cl)cc3)c2n1	7.28%
CCOC(=O)C1(CCCc2ccccc2)CCN(Cc2ccn[nH]2)CC1	-27.8%
Cc1ccc(C(=O)Oc2coc(CSc3nnc(NC(=O)c4cccs4)s3)cc2=O)cc1	13.4%
CCOc1ccccc1OCC(=O)OCC(=O)c1c(N)n(CC(C)C)c(=O)n(C)c1=O	-9.86%
CCCCC(c1nnnn1C1CCCC1)N1CCN(C(=O)c2ccco2)CC1.Cl (stereo not shown)	-13.5%
Cc1ccsc1/C=N/n1c(-c2ccncc2)n[nH]c1=S	19.8%
COc1ccc(S(=O)(=O)N2CCCC2CNC(=O)C(=O)Nc2ccc(C)cc2)cc1 (stereo not shown)	-0.606%
Cc1cc(N2CCOCC2)n2cc(-c3ccccc3)nc2n1	-14.6%
COc1ccc(C(=O)NNC(=O)C(=O)NC2CCCCC2)cc1	4.11%
COc1ccccc1N1CCN(S(=O)(=O)c2cc(Br)cnc2N)CC1	15.3%
O=C(c1cc(-c2ccc(Cl)cc2)n[nH]1)N1CCN(C(=O)c2ccco2)CC1	-69.3%
Cc1ccc(NC(=O)CCN2CCOCC2)cc1C	11.1%
COc1ccc(-c2noc(CSc3nc4ccccc4c(=O)n3-c3ccccc3)n2)cc1	1.58%
Cl.O=C(NCCCN1CCOCC1)c1ccc(Cl)c(S(=O)(=O)N2CCCCCC2)c1	-18.9%
O=C(O)CC(NC(=S)NCc1ccccc1)C(=O)O (stereo not shown)	-7.52%
COc1ccc2[nH]c(=O)c(CN(Cc3cccnc3)S(=O)(=O)c3ccccc3F)cc2c1	7.89%
N#C/C(=C\c1ccc(OCCN2CCOCC2)cc1)C(=O)Nc1ccccc1F	12.6%
Cc1ccc(CN2CCN(Cc3ccc(C)s3)CC2CCO)cc1 (stereo not shown)	-67.3%
O=C(Nc1ccnn1C1CCN(CC2CC=CCC2)CC1)c1ccccc1Cl (stereo not shown)	-37.8%
CCN(CC)CCOC(=O)c1ccc(N/C=C(/C#N)c2nc(-c3cccc(OC)c3)cs2)cc1	13.7%
